Experimental findings from PubChem BioAssay (EPA / NIEHS) are described below.

Usually AC50 stands for the midpoint of the concentration-response curve, whichever way the signal moves.

Structures are written as SMILES. “And” between values parts separate entries of the source, which are not always exact repeats. Equal values may be shown once. Records with an inconclusive call do not appear. Where a structure was tested more than once in an assay, its records may differ in their call. The source made the active and inactive calls. Rule for the calls, unless noted: active = hit-call score of the fitted dose curve at least 0.9, where 1 is the maximum; inactive = score below 0.9.

Assay [1] can be described thus: CCTE_Shafer_MEA_acute_cross_correlation_HWHM: CCTE's Neural Acute Assay for Cross Correlation at Half Width at Half Maximum, Shafer Lab (AID 2284026).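 For outcome: spontaneous network firing of rat primary cortical neurons on multiwell microelectrode arrays.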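 Note: percent change per well from pre-dose baseline in spike cross-correlogram half width; hits are a decrease in cross-correlogram half width relative to DMSO.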 A digest of the protocol:
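Per-well percent change in cross-correlogram half width at half maximum, derived from 40-min recordings before and after compound (0.03-40 uM) at 37 C. Cultures were rat cortical neurons, DIV 13 or 15, with adaptive spike detection at 8x rms.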

Assay [2] in a line: CCTE_Shafer_MEA_acute_synchrony_index: CCTE's Neural Acute Assay for Synchrony, Shafer Lab (AID 2284027).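 Note: network synchrony index of spontaneous spiking in primary rat cortical neurons on MEAs; fitted for loss of signal so actives lower synchrony relative to DMSO.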 A digest of the protocol:
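Acute exposure of rat primary cortical neurons (DIV 13 or 15) at 0.03-40 uM. Synchrony index, 40 min before vs after, as % change relative to DMSO control.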

Assay [3] is described as follows: CCTE_Shafer_MEA_dev_firing_rate_mean: CCTE's Neural Network Formation Assay for Mean Firing Rate, Shafer Lab (AID 2284031).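 For AC50: curve fitted for loss of firing so AC50 reflects decreased mean firing rate.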 The method, boiled down: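 Extracellular spike frequency, AUC over DIV 5–12 recordings, in rat cortical neuron MEA cultures dosed from plating; loss direction vs DMSO.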
A short description of assay [4]: CCTE_Shafer_MEA_dev_per_burst_spike_percent: CCTE's Neural Network Formation Assay for Percent of Spikes in a Burst, Shafer Lab (AID 2284032).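 For AC50: fitted as a decrease in burst spike percentage below DMSO baseline.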 A digest of the protocol: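 Value is trapezoidal AUC over recordings on days 5, 7, 9 and 12 of the well-mean fraction of spikes falling in single-electrode bursts; rat cortical cultures exposed continuously from plating, treatment renewed DIV 5 and 9, fitted downward against DMSO.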

Assay [5] can be described thus: CCTE_Deisenroth_AIME_384WELL_CTox_Active: Cytotoxicity Assessment (CTOX) in CCTE's 384-well Estrogen Receptor Transactivation Assay with AIME metabolic competence (metabolism positive), Deisenroth Lab (AID 2284037; active = hit-call score of the fitted dose curve at least 0.9, where 1 is the maximum;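 note: chemicals first conditioned 2 h by alginate-bound induced rat liver S9 before cells; activity means signal loss indicating cell death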). A digest of the protocol:
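Cytotoxicity in VM7Luc4E2 breast cells, 24 hour, measured as protease-substrate fluorescence loss, after 2-hour metabolic conditioning with induced rat hepatic S9 in alginate microspheres. Concentrations 0.002 - 200 uM, 10 points, bidirectional fitting.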

In assay [6] the target is Estrogen receptor (Homo sapiens) (UniProt P03372). Briefly: CCTE_Deisenroth_AIME_384WELL_LUC_Inactive: CCTE's 384-well Estrogen Receptor Transactivation Assay without AIME metabolic competence (ERTA luciferase; metabolism negative), Deisenroth Lab (AID 2284038; active = hit-call score of the fitted dose curve at least 0.9, where 1 is the maximum;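 note: hits raise estrogen receptor luciferase signal so potencies reflect agonists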). A digest of the protocol: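 Metabolism-negative mode: AIME lids stamped in alginate-water, no hepatic S9. 2 h chemical incubation → medium onto VM7Luc4E2 ERTA, 24 h. Readout luciferase luminescence; gain-of-signal fit vs 17beta-estradiol. Conc. 0.002 - 200 uM.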
Chain of Estrogen receptor (Homo sapiens) (P03372 whole entry, looked up): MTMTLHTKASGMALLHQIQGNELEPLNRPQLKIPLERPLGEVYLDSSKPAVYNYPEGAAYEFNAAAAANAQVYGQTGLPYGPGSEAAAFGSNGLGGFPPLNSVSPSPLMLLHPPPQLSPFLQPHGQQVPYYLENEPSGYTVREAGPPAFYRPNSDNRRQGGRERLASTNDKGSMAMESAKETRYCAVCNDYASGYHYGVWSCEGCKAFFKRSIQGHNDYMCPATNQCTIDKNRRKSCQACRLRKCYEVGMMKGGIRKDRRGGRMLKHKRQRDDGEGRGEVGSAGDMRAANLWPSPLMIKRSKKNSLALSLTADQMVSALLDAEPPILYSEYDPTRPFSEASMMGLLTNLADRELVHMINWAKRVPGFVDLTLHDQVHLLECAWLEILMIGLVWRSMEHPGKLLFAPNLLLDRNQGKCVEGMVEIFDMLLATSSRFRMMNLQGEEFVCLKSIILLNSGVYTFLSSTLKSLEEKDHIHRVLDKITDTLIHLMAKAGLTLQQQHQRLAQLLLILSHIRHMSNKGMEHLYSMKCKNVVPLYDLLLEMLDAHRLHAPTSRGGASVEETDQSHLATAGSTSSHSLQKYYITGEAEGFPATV

Assay [7] is described as follows: CCTE_Deisenroth_AIME_384WELL_CTox_Inactive: Cytotoxicity Assessment (CTOX) in CCTE's 384-well Estrogen Receptor Transactivation Assay without AIME metabolic competence (metabolism negative), Deisenroth Lab (AID 2284039; active = hit-call score of the fitted dose curve at least 0.9, where 1 is the maximum;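 note: cell viability via live-cell protease substrate cleaved to fluorescent probe; loss of fluorescence signal means loss of viability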). The method, boiled down: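 Fluorescent protease-substrate viability readout after 24 h exposure of VM7Luc4E2 cells to conditioned medium. Chemicals (0.002–200 uM) first sat 2 h over alginate-water beads, no S9. Data fitted bidirectionally, loss of signal meaning viability loss.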

A short description of assay [8]: CCTE_Shafer_MEA_dev_active_electrodes_number: CCTE's Neural Network Formation Assay for Number of Active Electrodes, Shafer Lab (AID 2284040; active = hit-call score of the fitted dose curve at least 0.9, where 1 is the maximum;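 for AC50: potency for loss of active electrodes versus DMSO so lower counts are hits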). A digest of the protocol:
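Developing rat cortical networks on MEAs, exposed DIV 0–12. Value is the AUC of active-electrode counts (≥5 spikes/min) from days 5, 7, 9, 12, relative to DMSO.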

In assay [9] the target is Estrogen receptor (Homo sapiens) (UniProt P03372). Put plainly: CCTE_Deisenroth_AIME_384WELL_LUC_Shift: CCTE's 384-well Estrogen Receptor Transactivation Assay with AIME metabolic competence data shift (ERTA luciferase; difference in metabolism positive and negative), Deisenroth Lab (AID 2284041).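 Note: shift is response with S9 minus without S9 so positive means metabolism raised ER signal.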 The method, boiled down:
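Test chemicals (0.002–200 uM, 10-point) were pre-incubated 2 h with alginate microspheres containing phenobarbital/beta-naphthoflavone-induced male Sprague Dawley rat liver S9 or water, then medium was transferred to VM7Luc4E2 cells for 24 h luciferase readout; shift = S9-positive minus S9-negative normalized response.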

Assay [10] in a line: CCTE_Shafer_MEA_dev_burst_rate: CCTE's Neural Network Formation Assay for Burst Rate, Shafer Lab (AID 2284042).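 For AC50: potency for loss of burst rate below DMSO control.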 A digest of the protocol:
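Exposure ran continuously over 12 days of network development in rat cortical cultures, with compound refreshed during full media changes on DIV 5 and 9. Single-electrode bursts per recording time, well-mean over active electrodes, trapezoidal AUC across days 5–12, fitted downward relative to DMSO.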

Assay [11] in a line: CCTE_Shafer_MEA_dev_bursting_electrodes_number: CCTE's Neural Network Formation Assay for Number of Bursting Electrodes, Shafer Lab (AID 2284043; active = hit-call score of the fitted dose curve at least 0.9, where 1 is the maximum;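 for AC50: potency is for loss of bursting electrodes relative to DMSO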). The method, boiled down: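 Number of electrodes reaching ≥1 burst every 2 min was recorded at DIV 5, 7, 9 and 12 and collapsed as trapezoidal area under the curve. Cultures were rat cortical neurons on MEA plates, dosed continuously from plating with medium and treatment refreshed on DIV 5 and 9.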

A short description of assay [12]: CCTE_Shafer_MEA_dev_per_burst_interspike_interval: CCTE's Neural Network Formation Assay for Burst Interspike Interval, Shafer Lab (AID 2284044).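 For AC50: potency for a decrease of within-burst interspike interval below DMSO level.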 A digest of the protocol:
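Mean interspike interval within single-electrode bursts, averaged over bursting electrodes, from rat cortical cultures on MEA plates recorded on days 5, 7, 9 and 12. Continuous compound exposure from plating; trapezoidal AUC fitted downward relative to DMSO.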

Assay [13] is described as follows: CCTE_Shafer_MEA_dev_burst_duration_mean: CCTE's Neural Network Formation Assay for Mean Burst Duration, Shafer Lab (AID 2284045).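 For AC50: curve fitted for loss meaning shorter burst duration than DMSO.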 The method, boiled down: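 Mean single-electrode burst duration (first to last spike), averaged over bursting electrodes per well, then integrated as area-under-curve across recordings at days 5, 7, 9 and 12. Rat cortical cultures on MEAs, compound present from plating, refreshed at feeds.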

Assay [14] can be described thus: CCTE_Shafer_MEA_dev_interburst_interval_mean: CCTE's Neural Network Formation Assay for Mean Interburst Interval, Shafer Lab (AID 2284046).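 Note: well-mean interburst interval of bursting electrodes as AUC over four recording days; curve fitted for decrease in interburst interval relative to DMSO.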 A digest of the protocol:
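Primary rat cortical neurons on PEI-coated 48-well MEA plates (laminin added with cells at plating) (16 electrodes/well), exposed from plating day 0 with renewal at DIV 5 and 9. Mean inter-burst interval averaged over bursting electrodes, AUC across days 5, 7, 9, 12; DMSO baseline.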

The nature of assay [15]: CCTE_Shafer_MEA_dev_inter_network_spike_interval_mean: CCTE's Neural Network Formation Assay for Mean Inter-network Spike Interval, Shafer Lab (AID 2284047).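 For AC50: potency for a decrease in mean inter-network spike interval below DMSO.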 The method, boiled down: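 Mean time between consecutive network-spike peaks, recorded extracellularly (adaptive spike detection) on DIV 5, 7, 9 and 12, summarized as trapezoidal AUC. Rat cortical cultures on MEAs dosed continuously days 0–12, re-dosed at feeds; loss-of-signal fit relative to DMSO.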

Assay [16] in a line: CCTE_Shafer_MEA_dev_network_spike_number: CCTE's Neural Network Formation Assay for Number of Network Spikes, Shafer Lab (AID 2284048).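 For AC50: fit as a loss of signal meaning fewer network spikes than DMSO.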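 Note: synchronized bursts across electrodes counted on days 5 7 9 12 and integrated as AUC.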 A digest of the protocol: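 Number of network spikes (coordinated firing across electrodes) recorded on days 5, 7, 9 and 12 and summarised as area under the curve. Rat cortical cultures on MEA, continuous compound exposure with full medium/treatment exchange at DIV 5 and 9.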

Assay [17] is described as follows: CCTE_Shafer_MEA_dev_network_spike_peak: CCTE's Neural Network Formation Assay for Mean Number of Electrodes in Network Spike, Shafer Lab (AID 2284049).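 Note: fitted for loss of signal meaning fewer electrodes in network spikes than DMSO.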 The method, boiled down:
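Rat cortical primary culture, 1.5 x 10^5 cells/well, 48-well MEA (16 electrodes/well). Dosing day 0 through DIV 12, full media/compound exchange DIV 5, 9. AxIS adaptive spike detection; AUC over days 5/7/9/12; loss-of-signal vs DMSO.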

Assay [18] concerns the target Estrogen receptor (Homo sapiens) (UniProt P03372). Put plainly: CCTE_Deisenroth_AIME_96WELL_LUC_Inactive: CCTE's 96-well Estrogen Receptor Transactivation Assay without AIME metabolic competence (ERTA luciferase; metabolism negative), Deisenroth Lab (AID 2284025; active = hit-call score of the fitted dose curve at least 0.9, where 1 is the maximum). The method, boiled down: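 Metabolism-negative arm: chemicals (0.002–200 uM, 10 points) incubated 2 h with alginate-water microspheres, then medium moved onto VM7Luc4E2 cells for 24 h luciferase read-out. Positive direction vs 17beta-estradiol; n≥4 experiments.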

A short description of assay [19]: CCTE_Deisenroth_AIME_96WELL_CTox_Active: Cytotoxicity Assessment (CTOX) in CCTE's 96-well Estrogen Receptor Transactivation Assay with AIME metabolic competence (metabolism positive), Deisenroth Lab (AID 2284028; active = hit-call score of the fitted dose curve at least 0.9, where 1 is the maximum). A digest of the protocol:
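Cytotoxicity in VM7Luc4E2 breast cells after 24 h exposure to medium from a 2 h metabolic pre-incubation with induced rat hepatic S9 in alginate microspheres; fluorescent live-cell protease readout, 10-point series 0.002–200 uM, n=4.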

A short description of assay [20]: CCTE_Deisenroth_AIME_96WELL_CTox_Inactive: Cytotoxicity Assessment (CTOX) in CCTE's 96-well Estrogen Receptor Transactivation Assay without AIME metabolic competence (metabolism negative), Deisenroth Lab (AID 2284029; active = hit-call score of the fitted dose curve at least 0.9, where 1 is the maximum). The method, boiled down: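 Cytotoxicity in VM7Luc4E2 breast cells was scored as loss of fluorescent signal from a live-cell protease substrate 24 h after exposure, using bidirectional curve fitting. Test media came from a 2 h metabolism-negative pre-incubation (alginate-water, no hepatic S9) of compounds at 0.002-200 uM, with at least four replicates.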

In the case of `OC(c1ccc(Cl)cc1)(c1cncnc1)c1ccccc1Cl` (configuration not stated), the half-maximal activity concentration (AC50) in assay [1] is 4.34 µM (active); in assay [2] it was 3.05 µM (active).

Regarding `COC(=O)N(OC)c1ccccc1COc1ccn(-c2ccc(Cl)cc2)n1`, the concentration at half-maximal activity (AC50) was 1.62 µM (active) in [1]; 1.73 µM (active) in [2]; 79.6 nM (active) in [3]; 184 nM (active) and 27 nM (active) in assay [4]; 2.68 µM (active) in assay [5]; 19.8 µM (active) in assay [7]. In addition, the AC50 is 77 nM (active) and 13.7 nM (active) in [8]; 91.4 nM (active) in assay [10]; 123 nM (active) and 13 nM (active) in [11]; 269 nM (active) and 50 nM (active) in assay [12]; 0.129 µM (active) in [13]; 264 nM (active) and 13.7 nM (active) in assay [14]. Further, the AC50 in [15] is 0.128 µM (active); in assay [16] it was 66.9 nM (active); in assay [17], 72.5 nM (active) and 15.9 nM (active). The result in assay [3], in assay [6], in assay [9], in assay [10], in assay [13] and in assay [15] was inactive. For the same molecule, the call in [16] was inactive.

For the molecule `N#CC(CCc1ccc(Cl)cc1)(Cn1cncn1)c1ccccc1` (configuration not stated), the result in assay [1] and in assay [2] was inactive.

With `CCOP(=S)(OCC)SCn1c(=O)oc2cc(Cl)ccc21`, the molecule was called inactive in assay [1]. In addition, the AC50 in assay [2] was 29.3 µM (active).

In the case of `CC1COC(Cn2cncn2)(c2ccc(Oc3ccc(Cl)cc3)cc2Cl)O1` (configuration not stated), the AC50 in assay [1] was 4.15 µM (active); in assay [2], 11.5 µM (active).

Regarding `CCCCC(CC)COC(=O)c1ccccc1C(=O)OCC(CC)CCCC` (configuration not stated), the call in assay [18], in assay [19], in [20], in assay [3], in [4] and in [8] was inactive. For the same molecule, the molecule was called inactive in assay [10], in [11], in assay [12], in assay [13], in assay [14] and in [15]. The molecule was classed as inactive in [16]. Further, the concentration at half-maximal activity (AC50) in assay [3] was 2.98 µM (active) and 3.04 µM (active); in assay [4] it was 15 µM (active) and 9.27 µM (active); in [8], 15 µM (active) and 7.34 µM (active); in assay [10] it was 2.98 µM (active) and 6.34 µM (active); in assay [11] it was 7.91 µM (active) and 6.07 µM (active); in assay [12], 9.06 µM (active). Moreover, the concentration at half-maximal activity (AC50) in assay [13] is 3.18 µM (active); in assay [14], 12.6 µM (active); in assay [16], 2.32 µM (active) and 12.8 µM (active); in [17], 15 µM (active) and 423 nM (active) and 8.09 µM (active).

In the case of `Oc1ccccc1-c1ccccc1`, the half-maximal activity concentration (AC50) in assay [18] is 58.3 µM (active). Also, the outcome in assay [20], in assay [5], in assay [6], in assay [7] and in assay [9] was inactive.

As to `C=CCC1=C(C)C(OC(=O)C2C(C=C(C)C)C2(C)C)CC1=O` (configuration not stated), the AC50 in [1] was 2.38 µM (active); in [2] it was 5.52 µM (active) and 2.93 µM (active); in assay [4], 14.8 µM (active); in [8], 10 µM (active) and 14.8 µM (active); in assay [11] it was 5.72 µM (active) and 14.8 µM (active); in assay [16], 1150 nM (active). Further, the AC50 in [17] is 2.93 µM (active) and 14.8 µM (active). In addition, the molecule was called inactive in [1], in assay [3], in assay [4], in assay [6], in assay [9] and in assay [10]. In addition, the outcome in assay [12], in assay [13], in assay [14], in assay [15] and in assay [16] was inactive.

Take `CCCCOC(=O)c1ccccc1C(=O)OCCCC`: the half-maximal activity concentration (AC50) in assay [18] was 34.1 µM (active); in assay [4], 75.3 µM (active); in assay [8], 75.1 µM (active); in assay [11], 78.4 µM (active); in assay [17], 74.9 µM (active). In addition, the molecule was called inactive in assay [19], in assay [3], in [10], in assay [12], in [13] and in [14]. Further, the molecule was called inactive in assay [15] and in assay [16].

Consider `COC(=O)C(C)Oc1ccc(Oc2ccc(Cl)cc2Cl)cc1` (configuration not stated), for which the AC50 in assay [1] is 11.7 µM (active); in [2], 20 µM (active).
